FLuc modulator – counter-screen for miR-21 project: firefly luciferase inhibitors or activators. Potency, µM (doses to about 57.5 µM), hits mostly inhibitors. 360,000 compounds, 6.9% hits. P08659. purified FLuc, Km substrates, luminescence inhibition; further: nearly all actives have a fitted effect of over 55% in size
Target sequence (P08659 whole entry, looked up): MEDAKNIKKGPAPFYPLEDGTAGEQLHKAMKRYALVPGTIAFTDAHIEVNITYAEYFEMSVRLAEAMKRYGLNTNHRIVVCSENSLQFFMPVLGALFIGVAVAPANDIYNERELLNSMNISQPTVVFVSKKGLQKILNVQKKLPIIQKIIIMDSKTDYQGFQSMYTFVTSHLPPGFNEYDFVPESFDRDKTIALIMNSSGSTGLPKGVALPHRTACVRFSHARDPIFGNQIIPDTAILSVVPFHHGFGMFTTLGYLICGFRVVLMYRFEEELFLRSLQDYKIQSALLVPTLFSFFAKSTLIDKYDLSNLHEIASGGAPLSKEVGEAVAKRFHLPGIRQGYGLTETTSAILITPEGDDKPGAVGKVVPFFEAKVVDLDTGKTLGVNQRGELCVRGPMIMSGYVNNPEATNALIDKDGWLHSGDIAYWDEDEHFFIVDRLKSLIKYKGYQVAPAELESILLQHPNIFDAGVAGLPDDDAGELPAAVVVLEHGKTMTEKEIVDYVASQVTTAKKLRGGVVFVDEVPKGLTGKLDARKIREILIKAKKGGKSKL
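Purified P. pyralis luciferase (10nM final) with 10uM D-luciferin and 10uM ATP (Km levels) in 50mM Tris acetate pH 7.5, 10mM Mg acetate, 0.01% Tween-20, 0.05% BSA; qHTS 6-point titration, ~60 µM downward; luminescence read.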
SMN2 splice up – increases expression of the SMN2 splice variant. HEK293 SMN2-luciferase splicing reporter, luminescence, 30-36 h. Potency, µM (titrated, usually from 46.1 µM), usual class: activators. 210,000 compounds, 2.8% hits; further: nearly all actives have a fitted effect of over 55% in size
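HEK293 cells carry an SMN2 […]–luciferase reporter in which exon 7 inclusion puts luciferase in frame. Cells were plated 10-12 h before compound addition, then incubated 30-36 h at 37C. ONE-Glo luminescence was read; sodium butyrate at 4.5 mM final served as control.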
Rab9 prom act – activators of Rab9 promoter. 320,000 compounds, 2.8% hits. AID 485297. Potency, µM (top dose mostly 9.22 µM), most hits filed as activators. Huh7 Rab9 promoter-luciferase reporter, luminescence, 24 h; further: nearly all actives have a fitted effect of over 60% in size
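Stable Rab9-luc Huh7, 1500 cells/well, 2 h settle; cmpd in DMSO, 24 h, 37 °C/5% CO2; luciferase reagent 10 min RT; luminescence.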
ELG1 genotoxic – genotoxicity induction in ELG1-luciferase HEK293T cells. Potency, µM (top dose mostly 46 µM), actives largely listed as activators. HEK293T ELG1-luciferase reporter, luminescence, 16 h. 330,000 compounds, 1.3% hits; further: nearly all actives have a fitted effect of over 60% in size
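After overnight (16 hr) compound treatment at 37 °C, ELG1-luciferase HEK293T cells were lysed with ONE-Glo; luminescence quantified 30 min later at room temperature.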
NPC1 promoter act – activators of NPC1 promoter | Potency, µM (top dose mostly 9.22 µM), actives largely listed as activators | Huh7 NPC1 promoter luciferase reporter, 24 h | 320,000 compounds, 2.4% hits | AID 485313; further: nearly all actives have a fitted effect of over 60% in size
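Stably transfected Huh7 (NPC1 promoter→luciferase), 1500 cells/well in Opti-MEM + 10% FBS, 2 h settle, then compound 24 h at 37 °C. Luminescence after 10 min with Amplite reagent.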
Luc counter – Kinase-Glo luciferase inhibition (counter-screen). Potency, µM (series often up to 38.3 µM), actives largely listed as inhibitors. Kinase-Glo luciferase, ATP luminescence, 8 min. Q27757. 200,000 compounds, 0.28% hits; further: nearly all actives have a fitted effect of over 60% in size
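Substrate mix (final 50 mM imidazole pH 7.2, 50 mM KCl, 7 mM MgCl2, 10 uM ATP, 0.01% Tween 20, 0.05% BSA) plus pin-tool compound, then Kinase-Glo detection mix; 8 min ambient, luminescence read.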
Of the large screens only hits and unclear results are named; the others gave an inactive call. A selection: hits, their analogues and other compounds. The true share with any hit is near 7.5%. The call rests on the fitted dose curve; in most records, active means well fitted curve in the direction sought with a large enough effect; inconclusive means small, poorly fitted or top-dose-only effect, or another doubt; inactive means no such curve, though single readings can be large; an effect the other way counts as inactive or inconclusive.

Cc1nnc(SCC(=O)Nc2sc3c(c2C#N)CCCCC3)n1N	FLuc modulator 21.3µM, ELG1 genotoxic inconclusive
CCOC(=O)Cc1csc(NC(=O)c2cc(=O)c3ccccc3o2)n1	FLuc modulator 16.9µM
O=C(O)c1ccc(-c2nc(-c3cccc(C(F)(F)F)c3)cs2)cc1	FLuc modulator inconclusive
CC(C)c1ccc(/C=N/N2CCN(c3ccccn3)CC2)cc1	FLuc modulator inconclusive, Rab9 prom act inconclusive, NPC1 promoter act inconclusive (no result: SMN2 splice up, Luc counter)
Cc1ccc(-c2cc(C(=O)NCCCN3CCCC3)c3ccccc3n2)cc1C	FLuc modulator inconclusive, ELG1 genotoxic inconclusive (no result: SMN2 splice up, Luc counter)
CNC(=O)c1cc2ccccc2o1	none
COc1ccc2nc(NC(=O)c3ccc(NC(=O)C4CCCO4)cc3)sc2c1 (stereo not drawn)	FLuc modulator 9.5µM (no result: SMN2 splice up, Luc counter)
Cc1cc2nc(-c3cccc(NC(=O)c4ccc(Br)o4)c3C)oc2cc1C	FLuc modulator 4.3µM
Cc1ccccc1-c1nnc(NC(=O)c2cc3ccccc3oc2=O)s1	none
Cc1cc(=O)n(CC(=O)N2CCN(c3ccc(F)cc3)CC2)c2c1c(C)nn2C	none (no result: SMN2 splice up, Rab9 prom act, ELG1 genotoxic, NPC1 promoter act, Luc counter)
O=C(CSc1ccc(-c2nc3ccccc3[nH]2)cn1)N1CCN(C(=O)c2ccco2)CC1	FLuc modulator 11µM
Clc1ccc(OCc2noc(-c3ccsc3)n2)c(Cl)c1	FLuc modulator 4.3µM, Rab9 prom act 4µM, ELG1 genotoxic inconclusive, NPC1 promoter act 2µM (no result: SMN2 splice up, Luc counter)
COc1ccc(NS(=O)(=O)c2cc(NC(=O)[C@@H](NC(=O)c3ccccc3)C(C)C)ccc2C)cc1	none
COc1cccc(-c2cc(=O)c3ccc(OC)cc3o2)c1	SMN2 splice up 13µM (no result: FLuc modulator, Rab9 prom act, ELG1 genotoxic, NPC1 promoter act)
N#C/C(=C/c1cccc(O)c1)C(=O)NCc1ccc(Cl)cc1	none (no result: SMN2 splice up, Luc counter)
CCOC(=O)c1sc(NC(=O)CC2OC(=O)c3ccccc32)nc1C (stereo not drawn)	FLuc modulator inconclusive (no result: SMN2 splice up, Luc counter)
Cc1cc(C)cc(NC(=O)C2CCCN(c3ncccn3)C2)c1 (stereo not drawn)	none (no result: SMN2 splice up, Luc counter)
Cc1cccc(N(C)S(=O)(=O)c2nnc(NC(=O)C(C)Oc3ccccc3)s2)c1 (stereo not drawn)	FLuc modulator 4.78µM (no result: SMN2 splice up, Rab9 prom act, ELG1 genotoxic, NPC1 promoter act, Luc counter)
CCOc1ccc2c(c1)c(=O)c(C(=O)c1ccc(CC)cc1)cn2CC(=O)Nc1cccc(Cl)c1	none (no result: Rab9 prom act, ELG1 genotoxic, NPC1 promoter act, Luc counter)
Cc1onc(-c2c(F)cccc2Cl)c1C(=O)Nc1nc2ccccc2[nH]1	none
O=C(Nc1nnc(SCC(=O)N2CCOCC2)s1)c1ccccc1Cl	FLuc modulator 8.5µM, Rab9 prom act inconclusive, NPC1 promoter act inconclusive
O=C1/C(=C/c2cccnc2)N=C2CCCCCN12	none
COC(=O)c1ccc(CSc2nc3sc(C(=O)O)c(C)c3c(=O)[nH]2)cc1	FLuc modulator inconclusive
Cc1ccccc1N1CCN(C2CCCN(C(=O)c3cn4cccc(C)c4n3)C2)CC1 (stereo not drawn)	none (no result: SMN2 splice up, Luc counter)
O=C(/C=C/c1ccco1)Nc1ccc(-c2nc3ccccc3[nH]2)cc1	SMN2 splice up 3.5µM
CN(Cc1nc(-c2ccccn2)no1)S(=O)(=O)c1ccccc1	ELG1 genotoxic inconclusive
Cc1cc(C(=O)COC(=O)CNC(=O)c2ccco2)c(C)n1Cc1ccco1	FLuc modulator inconclusive
CCC(C)c1ccc(O[C@@H]2O[C@H](CO)[C@@H](O)[C@H](O)[C@H]2NC(C)=O)cc1 (stereo partly drawn)	SMN2 splice up inconclusive (no result: FLuc modulator, Rab9 prom act, ELG1 genotoxic, NPC1 promoter act)
CCOc1ccc(-n2nc(CO)c(C(=O)NCc3ccc(Cl)cc3)n2)cc1	none (no result: Rab9 prom act, ELG1 genotoxic, NPC1 promoter act, Luc counter)
Cn1ccc(NC(=O)c2ccc(Cl)cc2)n1	FLuc modulator inconclusive, ELG1 genotoxic inconclusive (no result: SMN2 splice up, Luc counter)
O=C(COC(=O)c1cc2ccccc2o1)c1ccccc1	FLuc modulator 6.01µM, ELG1 genotoxic inconclusive
Cc1ccccc1C(=O)Nc1ccc(Br)cn1	FLuc modulator 10.7µM, Rab9 prom act 3.55µM, ELG1 genotoxic 9.2µM, NPC1 promoter act inconclusive (no result: SMN2 splice up, Luc counter)
Nc1c(-c2cccc([N+](=O)[O-])c2)nc2ccccn12	FLuc modulator 17µM, SMN2 splice up inconclusive, Rab9 prom act 3.2µM, ELG1 genotoxic inconclusive, NPC1 promoter act inconclusive, Luc counter inconclusive
CC(=O)O[C@H]1C(=O)[C@@]2(C)C([C@H](OC(=O)c3ccccc3)[C@]3(O)C[C@H](OC(=O)[C@H](O)[C@@H](NC(=O)c4ccccc4)c4ccccc4)C(C)=C1C3(C)C)[C@]1(OC(C)=O)CO[C@@H]1C[C@@H]2O (stereo partly drawn)	none (no result: FLuc modulator, ELG1 genotoxic)
Cc1[nH]n(-c2nc(-c3cccc([N+](=O)[O-])c3)cs2)c(=O)c1C	FLuc modulator 4.8µM, SMN2 splice up 13µM, Rab9 prom act inconclusive, NPC1 promoter act inconclusive
COc1ccccc1C(=O)Nc1ccc(NC(=O)c2ccco2)cn1	FLuc modulator 6µM, Rab9 prom act inconclusive, ELG1 genotoxic inconclusive, NPC1 promoter act inconclusive (no result: SMN2 splice up, Luc counter)

Screening data: PubChem BioAssay, National Center for Advancing Translational Sciences (NCATS)
